Data on four compounds can be found in PubChem BioAssay.

Activity calls are given as the source filed them. Unless noted, no rule for the calls is given here.

Assay [1] has as its system Wnt5a (protein binding on small-molecule microarray). The assay is described as follows: Wnt5a binders on small-molecule microarray, primary screen, biophysical, 635/667 nm fluorescence (AID 1142).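 Also: fluorescence read at 667 nm with signal to noise per printed feature.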 The settings on record: 635 nm fluorescence, higher = more signal.
Assay [2] can be described thus: cell viability in Huh7 cells, primary screen, cytotoxicity control for HCV replication inhibitor project, CellTiter-Glo luminescence, basal, 48 h (AID 1143).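 Also: Huh7 hepatoma cells carrying a hepatitis C replication reporter with no stimulus; test concentration not given here.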 Conditions: Huh7 HCV replicon, higher = more signal, called active from +8 up or from −8 down. In general terms: In ATP-based viability assays light output follows the ATP content of the culture.
Assay [3] in a line: P. aeruginosa biofilm formation inhibitors, primary screen, PAO1 strain, BacTiter-Glo luminescence, LB-PBS (AID 1144). Conditions: 12 h, higher = more signal.
The nature of assay [4]: CREB reporter modulators without forskolin, primary screen, cell-based, PC12, CRE-LacZ reporter, unstimulated (AID 1145). The settings on record: no forskolin, luminescence, 4.5 h, higher = more signal, called active from +8 up or from −8 down.
Assay [5] can be described thus: CREB reporter modulators under forskolin, primary screen, cell-based, PC12, CRE-LacZ reporter, forskolin-stimulated (AID 1146).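 Also: PC12 cells with 6xCRE LacZ reporter stimulated by forskolin 10 µM; beta-galactosidase reporter signal reflecting CREB driven transcription.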 Conditions: luminescence, 4.5 h, higher = more signal, called active from +8 up or from −8 down.
For assay [6], the target named is Streptavidin (Streptomyces avidinii) (UniProt P22629). As to the kind of experiment: streptavidin binders on small-molecule microarray, primary screen, artefact control for SMM compound annotation, biophysical, 635/667 nm fluorescence (AID 1147).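 Also: signal reflects streptavidin binding to arrayed compounds as a control protein.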 Conditions: streptavidin binding, higher = more signal.
Chain of Streptavidin (Streptomyces avidinii) (P22629 whole entry, looked up): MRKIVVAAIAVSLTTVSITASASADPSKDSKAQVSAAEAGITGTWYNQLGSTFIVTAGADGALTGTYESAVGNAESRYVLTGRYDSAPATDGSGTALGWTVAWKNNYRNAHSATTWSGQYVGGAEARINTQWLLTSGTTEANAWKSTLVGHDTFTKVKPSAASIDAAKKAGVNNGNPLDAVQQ
Assay [7] in a line: small-molecule binders of probe aInhba, primary screen, biochemical, small-molecule microarray, 635/667 nm fluorescence (AID 1148).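 Also: score merges 667nm spot fluorescence with signal-to-noise for antibody binding to printed compounds.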 The settings on record: higher = more signal.
For assay [8], the target named is Torsin-1A (Homo sapiens) (UniProt O14656). As to the kind of experiment: torsin A binders from cell lysate, primary screen, small-molecule microarray, wild-type, 635/667 nm (AID 1149). Conditions: COS7 hTOR1A-WT lysate, 635 nm fluorescence, higher = more signal.
Chain of Torsin-1A (Homo sapiens) (O14656 whole entry, looked up): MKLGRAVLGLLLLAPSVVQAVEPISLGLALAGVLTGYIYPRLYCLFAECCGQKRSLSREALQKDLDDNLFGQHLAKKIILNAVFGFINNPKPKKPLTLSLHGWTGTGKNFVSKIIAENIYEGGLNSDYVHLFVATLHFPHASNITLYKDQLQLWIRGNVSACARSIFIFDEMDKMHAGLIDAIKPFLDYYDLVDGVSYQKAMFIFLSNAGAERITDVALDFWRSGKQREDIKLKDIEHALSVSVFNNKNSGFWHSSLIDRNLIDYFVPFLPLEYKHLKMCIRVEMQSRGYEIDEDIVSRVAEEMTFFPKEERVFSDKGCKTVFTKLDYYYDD
The target is the same in assay [9]. The assay is described as follows: small-molecule binders of mutant TOR1A in lysate, primary screen, cell lysate, small-molecule microarray, COS7 lysate, 635/667 nm fluorescence (AID 1150).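 Also: score pools 667 nm emission and signal to noise measuring lysate protein binding.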 Conditions: COS7 hTOR1A mutant lysate, 635 nm fluorescence, higher = more signal.
Assay [10] has as its system Sonic hedgehog protein (Shh). The assay is described as follows: small-molecule binders of Shh protein, primary screen, biochemical, small-molecule microarray, 635/667 nm fluorescence (AID 1151).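 Also: Shh protein binding to compounds spotted on small-molecule microarray slides; score combines spot fluorescence intensity with signal-to-noise across triplicate slides.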 The settings on record: small-molecule microarray binding, 635 nm fluorescence; higher = more signal.
Assay [11] in a line: E. coli DRC41 culture turbidity changes, primary screen, E. coli filamentation inducer project, strain DRC41, OD650, 48 h (AID 1152).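 Also: E. coli MC1000 strain DRC41 lacking acrAB efflux pump and sulA.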 Conditions: E. coli DRC41 (acrAB sulA), higher = more signal, called active from +8 up or from −8 down.
The nature of assay [12]: small-molecule binders of probe aLefty1, primary screen, biochemical, small-molecule microarray, 635/667 nm fluorescence (AID 1153).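 Also: score merges spot fluorescence with signal-to-noise ratio from the scanned slide images.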 The settings on record: higher = more signal.
Assay [13] can be described thus: PSAC antagonists in infected red cells, primary screen, cell-based, P. falciparum Indochina, OD700, 1 h (AID 1154). The settings on record: P. falciparum Indochina infected RBC osmotic lysis, higher = more signal, called active from +8 up or from −8 down.
Assay [14] in a line: PSAC antagonists in infected red cells, primary screen, cell-based, P. falciparum Indochina, OD700, 2 h (AID 1155).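 Also: lysis reports solute entry through the parasite surface anion channel PSAC; channel blockers reduce lysis of infected cells.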 The settings on record: P. falciparum Indochina infected erythrocytes, osmotic lysis OD700; higher = more signal, called active from +8 up or from −8 down.
A short description of assay [15]: osmotic lysis modulators in infected erythrocytes, primary screen, PSAC antagonist project, cell-based, P. falciparum Indochina, OD700, 3 h (AID 1156). The settings on record: higher = more signal, called active from +8 up or from −8 down.
Assay [16] is described as follows: PSAC antagonists in infected red cells, primary screen, cell-based, P. falciparum Indochina, OD700, 18 h (AID 1157). Conditions: P. falciparum Indochina infected erythrocytes, osmotic lysis OD700, 18 h; higher = more signal, called active from +8 up or from −8 down.
Assay [17] in a line: modulators of S6 phosphorylation in cells, primary screen, cell-based, A549, cytoblot, luminescence, serum-stimulated (AID 1158).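 Also: serum-stimulated A549 lung adenocarcinoma cells; signal is phosphorylated S6 detected by cytoblot immunostaining with HRP secondary.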 Conditions: A549 phospho-S6 cytoblot, 5 h, higher = more signal.
The target of assay [18] is NADPH oxidase 2 (Homo sapiens) (UniProt P04839). As to the kind of experiment: NOX2-dependent H2O2 signal modulators, primary screen, NOX inhibitor project, cell-based, HEK293-NOX2, PMA-stimulated, Amplex Red fluorescence (AID 1159). Also: test concentration not given here. Conditions: 45 min, higher = more signal, called active from +8 up or from −8 down.
Chain of NADPH oxidase 2 (Homo sapiens) (P04839 whole entry, looked up): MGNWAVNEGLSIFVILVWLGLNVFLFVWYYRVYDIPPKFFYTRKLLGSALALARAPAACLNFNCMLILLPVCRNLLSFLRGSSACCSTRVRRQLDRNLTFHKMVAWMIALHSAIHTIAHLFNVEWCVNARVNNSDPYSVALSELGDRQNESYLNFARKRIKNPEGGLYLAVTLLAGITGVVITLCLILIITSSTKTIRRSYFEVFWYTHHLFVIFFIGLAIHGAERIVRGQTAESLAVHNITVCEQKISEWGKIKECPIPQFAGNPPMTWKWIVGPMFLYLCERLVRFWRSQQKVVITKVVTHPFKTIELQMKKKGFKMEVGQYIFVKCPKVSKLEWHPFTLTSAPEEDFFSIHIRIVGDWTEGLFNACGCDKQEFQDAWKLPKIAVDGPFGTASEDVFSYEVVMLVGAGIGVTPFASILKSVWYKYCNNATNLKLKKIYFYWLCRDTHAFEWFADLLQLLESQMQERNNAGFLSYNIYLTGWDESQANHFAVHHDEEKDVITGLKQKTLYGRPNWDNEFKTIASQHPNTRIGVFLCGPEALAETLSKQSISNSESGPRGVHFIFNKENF
In assay [19] the target is NADPH oxidase 4 (Homo sapiens) (UniProt Q9NPH5). The assay is described as follows: NOX4-dependent H2O2 signal modulators, primary screen, NOX inhibitor project, cell-based, HEK293-NOX4, tetracycline-induced, Amplex Red fluorescence (AID 1160). Conditions: 45 min, higher = more signal, called active from +8 up or from −8 down.
Chain of NADPH oxidase 4 (Homo sapiens) (Q9NPH5 whole entry, looked up): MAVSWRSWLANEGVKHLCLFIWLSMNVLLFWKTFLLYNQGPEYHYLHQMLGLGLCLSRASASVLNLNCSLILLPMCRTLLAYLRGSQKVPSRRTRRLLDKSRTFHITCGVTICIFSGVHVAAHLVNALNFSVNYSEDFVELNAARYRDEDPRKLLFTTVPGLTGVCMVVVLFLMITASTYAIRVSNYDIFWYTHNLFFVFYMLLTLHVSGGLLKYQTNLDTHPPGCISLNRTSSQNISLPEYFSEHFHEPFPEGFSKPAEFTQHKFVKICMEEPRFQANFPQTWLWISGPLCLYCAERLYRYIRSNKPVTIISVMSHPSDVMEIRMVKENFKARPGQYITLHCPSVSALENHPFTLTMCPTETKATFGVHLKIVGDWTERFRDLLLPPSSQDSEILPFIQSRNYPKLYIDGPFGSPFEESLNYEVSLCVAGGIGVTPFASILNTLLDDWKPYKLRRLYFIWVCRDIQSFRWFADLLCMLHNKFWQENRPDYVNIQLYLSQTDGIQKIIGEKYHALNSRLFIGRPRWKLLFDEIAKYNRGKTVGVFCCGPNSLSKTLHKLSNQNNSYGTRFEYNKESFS
The target in assay [20] is NADPH oxidase 5 (Homo sapiens) (UniProt Q96PH1). The assay is described as follows: NOX5-dependent H2O2 signal modulators, primary screen, NOX inhibitor project, cell-based, HEK293-NOX5, Amplex Red fluorescence (AID 1161). The settings on record: HEK293-NOX5, ionomycin, 45 min, higher = more signal.
Chain of NADPH oxidase 5 (Homo sapiens) (Q96PH1 whole entry, looked up): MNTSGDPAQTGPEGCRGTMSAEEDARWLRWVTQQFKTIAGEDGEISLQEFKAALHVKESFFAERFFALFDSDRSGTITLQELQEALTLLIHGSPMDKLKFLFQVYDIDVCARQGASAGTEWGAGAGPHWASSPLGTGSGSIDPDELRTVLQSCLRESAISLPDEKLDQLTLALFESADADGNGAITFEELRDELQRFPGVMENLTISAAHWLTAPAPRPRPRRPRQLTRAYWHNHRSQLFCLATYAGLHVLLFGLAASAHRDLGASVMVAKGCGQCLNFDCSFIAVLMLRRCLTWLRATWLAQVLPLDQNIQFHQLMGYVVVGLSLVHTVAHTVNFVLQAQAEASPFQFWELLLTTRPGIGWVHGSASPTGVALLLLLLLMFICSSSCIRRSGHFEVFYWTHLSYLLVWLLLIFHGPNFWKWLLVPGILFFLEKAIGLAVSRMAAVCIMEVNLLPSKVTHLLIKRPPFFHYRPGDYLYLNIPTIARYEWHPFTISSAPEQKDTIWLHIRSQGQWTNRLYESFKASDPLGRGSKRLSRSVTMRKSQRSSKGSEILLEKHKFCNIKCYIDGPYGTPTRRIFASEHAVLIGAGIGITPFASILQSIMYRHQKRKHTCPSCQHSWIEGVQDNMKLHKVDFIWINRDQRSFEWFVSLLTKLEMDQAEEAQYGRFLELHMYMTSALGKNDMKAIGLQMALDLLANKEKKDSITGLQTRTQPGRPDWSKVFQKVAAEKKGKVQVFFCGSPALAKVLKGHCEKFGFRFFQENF

Turning to `[N-]=[N+]=Nc1ccccc1C[C@@]1(C(=O)O)N=C(c2ccc(OCCCO)cc2)O[C@@H]1c1ccccc1N=[N+]=[N-]`, the composite z-score in assay [1] was -0.166; in [6], 1.96; in assay [7] it was 0.151; in the assay with Torsin-1A (Homo sapiens) [8] it was 0.0274; with Torsin-1A (Homo sapiens) [9], 0.286; in [10], -0.744. In addition, in assay [12], the composite z-score worked out at 0.384. Moreover, the z-score in assay [2] is -1.92 (inactive); in assay [3] it was 0.0288 (inactive); in assay [4], 2.09 (inactive); in assay [5], -0.333 (inactive); in assay [11], -0.855 (inactive); in assay [13], 29.2 (active). Also, the z-score was 24.7 (active) in [14]; 0.648 (inactive) in assay [15]; 4.53 (inactive) in [16]; 0.664 in [17]; -0.041 (inactive) in assay [18]; 1.17 (inactive) in [19]. In assay [20], the z-score worked out at 1.57.

With `CCOC(=O)C1=CC[C@@H](c2ccccc2)N(S(=O)(=O)c2ccc(C)cc2)[C@H]1c1cccc(OC)c1`, the composite z-score in assay [1] is -0.134; in assay [6], 0.717; in [7], 0.135; with Torsin-1A (Homo sapiens) [8], 0.4; with Torsin-1A (Homo sapiens) [9], 0.314; in assay [10] it was -0.176. Besides, the composite z-score in [12] was found to be 0.535. In addition, the z-score in assay [2] is -2.97 (inactive); in assay [3] it was 0.966 (inactive); in [4], -0.424 (inactive); in [5], 0.576 (inactive); in [11], -0.999 (inactive); in assay [13] it was 0.792 (inactive). The z-score in [14] is 0.779 (inactive); in assay [15] it was -0.422 (inactive); in assay [16] it was 0.385 (inactive); in assay [17], -0.245; in assay [18] it was 0.537 (inactive); in [19], 0.489 (inactive). Moreover, the z-score in assay [20] worked out at 0.732.

Regarding `COCCOC(=O)N1C(=O)[C@@]2(c3cc(C#CC4=CCCCC4)ccc31)[C@H](c1ccc(O)cc1)N1[C@H](c3ccccc3)[C@H](c3ccccc3)OC(=O)[C@H]1[C@@H]2C(=O)NC[C@H](O)c1ccccc1`, the composite z-score was determined as 0.259 in assay [1]; 0.318 in [6]; 0.0227 in [7]; 0.184 with Torsin-1A (Homo sapiens) [8]; 1.29 with Torsin-1A (Homo sapiens) [9]; 1.27 in [10]. Moreover, the composite z-score in [12] was found to be 0.0406. For the same compound, the z-score was -3.27 (inactive) in [2]; -0.354 (inactive) in assay [3]; -0.815 (inactive) in assay [4]; -0.369 (inactive) in assay [5]; 0.289 (inactive) in assay [11]; 1.8 (inactive) in [13]. The z-score is 0.44 (inactive) in [14]; -0.164 (inactive) in assay [15]; 0.368 (inactive) in [16]; -0.147 in [17]; 1.5 (inactive) in assay [18]; 0.547 (inactive) in [19]. Moreover, in assay [20], the z-score was 1.55.

With `COC(=O)C1N=C(c2ccc(OCCCO)cc2)N(c2ccccc2)O1` (stereo not given), the composite z-score in assay [1] was 0.924; in [6], 0.562; in assay [7] it was 0.308; in the assay with Torsin-1A (Homo sapiens) [8] it was 0.654; with Torsin-1A (Homo sapiens) [9], 0.328; in assay [10], 0.664. Further, the composite z-score in [12] stood at 0.103. Moreover, the z-score was 0.255 (inactive) in [2]; -0.787 (inactive) in assay [3]; 0.353 (inactive) in [4]; 0.0512 (inactive) in [5]; 0.336 (inactive) in assay [11]; 24.9 (active) in [13]. Also, the z-score is 7.38 (inactive) in assay [14]; 1.02 (inactive) in assay [15]; 1.04 (inactive) in [16]; 0.417 in assay [17]; 0.943 (inactive) in assay [18]; 0.392 (inactive) in assay [19]. The z-score in [20] is -0.0493.
